SMILES strings stand for the structures. Hit rate of the full screen: of about 16,000 compounds, about 5,100 (32%) were called active. Another 25% or so got no clear call; they are omitted. This is one part of the list. Unmarked numbers belong to inactive results. The call rests on the fitted dose curve; in most records, active means well fitted curve in the direction sought with a large enough effect; inconclusive means small, poorly fitted or top-dose-only effect, or effect the other way; inactive means no such curve, though single readings can be large or run the other way.
On the % scale 0 is the no-effect control and ±100 the full control effect.

The target of the assay is Cytochrome P450 3A4 (Homo sapiens) (UniProt P08684). In words: Cytochrome panel assay with activity outcomes. To be noted: recombinant CYP, pro-luciferin dealkylation, luminescence, p450-cyp3a4; series mostly up to 57.1 µM.
Cytochrome P450 3A4 (Homo sapiens), sequence (P08684 whole entry, looked up): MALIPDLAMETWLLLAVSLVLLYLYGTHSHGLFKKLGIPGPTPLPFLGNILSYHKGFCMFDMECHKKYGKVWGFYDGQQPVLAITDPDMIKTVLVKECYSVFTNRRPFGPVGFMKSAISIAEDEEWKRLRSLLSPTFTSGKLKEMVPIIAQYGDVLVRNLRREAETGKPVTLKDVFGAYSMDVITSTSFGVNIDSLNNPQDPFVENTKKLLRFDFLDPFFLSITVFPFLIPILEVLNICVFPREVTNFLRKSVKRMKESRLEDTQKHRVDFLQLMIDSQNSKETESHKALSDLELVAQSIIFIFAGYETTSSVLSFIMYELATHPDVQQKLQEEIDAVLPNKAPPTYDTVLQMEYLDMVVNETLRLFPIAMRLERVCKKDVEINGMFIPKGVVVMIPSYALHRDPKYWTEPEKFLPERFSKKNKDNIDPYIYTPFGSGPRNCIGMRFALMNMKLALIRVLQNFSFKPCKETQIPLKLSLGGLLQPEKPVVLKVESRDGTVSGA
As usually defined, the AC50 is the midpoint of the concentration-response curve, whichever way the signal moves. For `COC(=O)c1c(NC(C)=O)sc(Cc2ccccc2)c1C`, the AC50 was 14.1 µM (active).
Still for that read-out and setting: with `O=C(CN(Cc1ccccc1Cl)C(=O)c1ccc(CN2CCOCC2)o1)NCC1CCCO1` (stereo unspecified) the figure was 12.6 µM (active).
For the molecule `CO[C@@H]1COC(=O)CC=C[C@@H](C)[C@@H]2C=C[C@H](O)[C@@H](COC(=O)[C@H](C)NC(=O)CC=C[C@H]1C)O2`, the activity, negative = inhibition was -23.2% [at 11.4 µM].
On to `CC(=O)N1CCC2(CC1)CN(Cc1ccccc1)C2`, for which the AC50 result is “inactive”.
In the case of `COC(=O)[C@H](C)[C@@H]1C[C@@]1(C)[C@@H](NC(=O)OCc1ccccc1)c1ccccc1`, the AC50 was 10 µM (active).
Consider `CN(N=O)c1ccc(/C=C\c2ccnc3ccccc23)cc1`, for which the activity, negative = inhibition is -15.2% [at 11.4 µM].
Take `Cc1cc(C)cc(N(C(=O)c2ccccn2)C(C(=O)NC2CCCCC2)c2cccs2)c1` (stereo unspecified): the AC50 was 5.01 µM (active).
Consider `c1ccc(CN2CC[C@@H](CNc3ncnc4ccccc34)C2)cc1`, for which the activity, negative = inhibition is -19.3% [at 11.4 µM].
On to `CCOC(=O)CSC1=C(C#N)C(C)C2=C(CCCC2=O)N1` (stereo unspecified), for which the AC50 entry was “inactive”.
`CS(=O)(=O)Nc1cccc(-c2cncnc2NCc2ccccc2)c1`: the AC50 was 0.631 µM (active).
Same read-out and setting: then `CCC(C)NC(=O)NC(=O)N(C1CCCCC1)S(C)(=O)=O` (stereo unspecified), with “inactive”.
For the molecule `Cc1cnn(-c2cc(N/N=C/c3ccccc3F)ncn2)c1`, the activity, negative = inhibition was -16.7% [at 2.29 µM].
Consider `CCc1ccccc1NC(=O)c1ccc(F)c(S(=O)(=O)N2CCC(C(N)=O)CC2)c1`, for which the AC50 was 15.8 µM (active).
Still for that read-out and setting: then `Cc1nn(Cc2ccc(Cl)cc2Cl)c(C)c1NC(=O)c1sc2ccccc2c1Cl`, with 7.08 µM (active).
Turning to `C/C(=N/NC(=O)c1cccs1)c1ccc(NC(=O)COc2ccc(Cl)cc2Cl)cc1`, the activity, negative = inhibition is -10.1% [at 2.29 µM].
Turning to `COC(=O)[C@@]1(Cc2ccc(OC)cc2)[C@H]2c3cc(C(=O)N4CCCC4)n(Cc4cc(F)cc5c4OCOC5)c3C[C@H]2CN1C(=O)c1ccccc1`, the AC50 is 2.51 µM (active).
On the same count and under the same terms, then `COc1ncc2nc(-c3cccs3)c(=O)n(CCc3ccccc3)c2n1`, with 10 µM (active); and `CCOC(=O)C1=C(CSc2nc3ccccc3s2)NC(=O)NC1c1cccc([N+](=O)[O-])c1` (stereo unspecified), with 6.31 µM (active); and `Cc1c(-n2cc(C(=O)c3cc(Cl)ccc3O)cc(C#N)c2=O)c(=O)n(-c2ccccc2)n1C`, with “inactive”.
Consider `O=C1CCCC2=C1C(c1ccc(OS(=O)(=O)c3ccc(Cl)cc3)cc1)C1=C(CCCC1=O)O2`, for which the AC50 was 2.24 µM (active).
Same read-out and setting: then `CC1CC(OCC(O)CN2CCN(Cc3ccccc3)CC2)CC(C)(C)C1` (stereo unspecified), with 8.91 µM (active); and `Cc1ccc(CNC(=O)CN2C(=O)COc3ccc(C)cc32)cc1`, with 1.78 µM (active).
For the molecule `Cc1noc(C)c1-c1ccc2ncnc(NCCN3CCOCC3)c2c1`, the AC50 is 12.6 µM (active).
On the same count and under the same terms, then `CC(=O)c1cccc(NC(=O)Cc2ccc3c(c2)CCCC3)c1`, with “inactive”.
Still for that read-out and setting: then `CCc1cc2c(NCCO)ncnc2s1`, with “inactive”; and `CC1(C)OC(=O)NC1=O`, with “inactive”; and `O=C1C(=O)c2ccccc2C(O)=C1C1CCC(c2ccc(Cl)cc2)CC1` (stereo unspecified), with “inactive”.
Consider `c1csc(CNc2ncnc3ccc(-c4ccoc4)cc23)c1`, for which the AC50 was 7.94 µM (active).
Consider `O=C(Nc1cc(C(F)(F)F)ccc1-n1cncn1)c1ccc(Br)cc1`, for which the activity, negative = inhibition is -10.9% [at 2.29 µM].
Regarding `Cc1c(C(=O)NN2CCOCC2)nn(-c2ccc(Cl)cc2Cl)c1-c1ccc(I)cc1`, the AC50 entry is “inactive”.
The same measure, in the same setting: then `N#Cc1cccc(-c2cc(NCc3cccnc3)ncn2)c1`, with 2.51 µM (active).
Still for that read-out and setting: with `CCCS(=O)(=O)N1CCCC(C(=O)NCCCOC(C)C)C1` (stereo unspecified) the entry was “inactive”; with `COC(=O)[C@@]1(Cc2ccc(F)cc2)[C@H]2c3cc(C(=O)N4CCCC4)n(Cc4cccc5ccccc45)c3C[C@H]2CN1C(=O)c1ccccc1`, 2 µM (active).
The same measure, in the same setting: then `CCCCOc1ccc(OC(=O)c2cccnc2)cc1`, with “inactive”.
Turning to `CC(=O)N1CCC2(CCN(Cc3ccncc3)CC2)CC1`, the AC50 result was “inactive”.
`COc1nc(N)nc2c1ncn2[C@@H]1C[C@H](O)[C@@H](CO)O1`: the activity, negative = inhibition is -13.7% [at 11.4 µM].
Take `CC/C=C\CC[C@H](O)C1=CCCCC1=O`: the activity, negative = inhibition was -12.1% [at 11.4 µM].
For `CC1CCN(S(=O)(=O)c2ccc3c(c2)C(=NO)c2cc(S(=O)(=O)N4CCC(C)CC4)ccc2-3)CC1`, the activity, negative = inhibition is -0.656% [at 2.29 µM].
On to `Cc1cc(C)c2c(-n3cccc3)n[nH]c2n1`, for which the AC50 result was “inactive”.
Still for that read-out and setting: with `CCOc1ccc(N(C(=O)/C=C/C(=O)Nc2cc(C)on2)C(C(=O)NC2CCCC2)c2ccccc2C)cc1` (stereo unspecified) the figure was 0.891 µM (active); with `CCN(CC)S(=O)(=O)c1ccc(C(=O)Nc2ncn(Cc3ccccc3)n2)cc1`, “inactive”.
As for `Cc1ccc(NC(=S)NC(=O)c2c(-c3ccccc3Cl)noc2C)cc1`, the AC50 was 14.1 µM (active).
As to `CCCCn1nc2cc(C(=O)NCC3CC3)ccc2c1OCC`, the AC50 entry was “inactive”.
As to `Cn1cc(-c2nc3cncnc3n(Cc3ccc(F)cc3)c2=O)c2ccccc21`, the AC50 entry is “inactive”.
Same read-out and setting: with `c1csc(CNc2ncncc2-c2ccoc2)c1` the figure was 2 µM (active).
Same read-out and setting: then `O=C(Cc1ccc(-n2c(=O)[nH]c3ccccc3c2=O)cc1)N1CCN(c2cccc(Cl)c2)CC1`, with 3.16 µM (active); and `CCCCN(C)CCCNC(=O)CCn1nc(-c2ccccc2)ccc1=O`, with “inactive”; and `Cc1ccc(NC(=O)c2cc([N+](=O)[O-])ccc2NCc2cccnc2)cc1Cl`, with 3.98 µM (active).
For the molecule `Cc1ccc(C(c2nnnn2C2CCCC2)N2CCN3CCCC3C2)cc1` (stereo unspecified), the AC50 was 14.1 µM (active).
Still for that read-out and setting: then `CC1CCN(CC(=O)Nc2cccc([N+](=O)[O-])c2)CC1`, with “inactive”; and `Cc1cc2cc3c(C)cc(=O)oc3c(C)c2o1`, with 3.98 µM (active); and `O=C(O)c1c2ccccc2cc2ccccc12`, with “inactive”.
As to `COc1ccccc1CNc1cc(-c2cccnc2)ncn1`, the AC50 was 0.631 µM (active).
Turning to `Nc1ccc(C(=O)NCC(=O)O)cc1`, the activity, negative = inhibition is -3.58% [at 25.6 µM].
In the case of `CCCn1c2c(c(O)c(C(=O)NCc3ccccc3)c1=O)CCCC2`, the AC50 is 17.8 µM (active).
As to `COCC(=O)N1CCC2(CC1)CN(Cc1ccccc1OC)C2`, the AC50 entry is “inactive”.
Still for that read-out and setting: with `O=C(NCc1ccc(Cl)cc1)c1ccc(Cl)cc1[N+](=O)[O-]` the figure was 12.6 µM (active); with `O=C(O)c1cccnc1`, “inactive”.
For `Cc1ccccc1C(=O)N/N=C/c1ccncc1`, the AC50 is 7.08 µM (active).
For `COc1ccc(C(=O)Nc2cc(OC)cc(OC)c2)cc1`, the AC50 was 14.1 µM (active).
As to `CCC(=O)Nc1ccccc1C(=O)OCC(=O)c1ccccc1`, the AC50 result is “inactive”.
On the same count and under the same terms, then `Cc1ccc2nc(-c3cccnc3)oc2c1`, with 39.8 µM (active); and `CCOc1ccc(-c2c[n+](=O)c3c(n2[O-])CCCC3)c(OCC)c1`, with “inactive”.
Consider `O=C(N/N=C/c1ccncc1)c1cc2c(ccc3ccccc32)o1`, for which the AC50 was 1.41 µM (active).
As to `CN(C)c1ncc2nc(-c3ccccc3)c(=O)n(Cc3ccc(F)cc3)c2n1`, the AC50 entry is “inactive”.
Regarding `CCOC(=O)c1c(NC(=O)CCCN2CCOCC2)sc2c1CC(C)(C)OC2`, the AC50 was 7.08 µM (active).
With `O=C(c1csnn1)N1CCC2(CCCN(c3ccccc3)C2)CC1`, the AC50 was 12.6 µM (active).
With `Cc1noc(C)c1C(=O)N1CCC[C@@]2(CCN(c3ccccc3)C2)C1`, the AC50 is 5.01 µM (active).
Consider `COc1ccc(NS(=O)(=O)c2ccc(NC(=O)c3cnn4c(C(F)F)cc(-c5ccc(C)cc5)nc34)cc2)cc1`, for which the half-maximal activity concentration (AC50) was 1.26 µM (active).
Take `CC(C)(C)NC(=O)Cn1cnc([N+](=O)[O-])n1`: the AC50 entry was “inactive”.
As for `O=CN1CCN(C[C@H](O)CN2CCCCC2)CC1`, the activity, negative = inhibition is -4.95% [at 11.4 µM].
For the molecule `COc1cccc(Cn2c(=O)c(-c3cc(F)cc(F)c3)nc3cnc(N(C)C)nc32)c1`, the AC50 result is “inactive”.
`O=C(CN(Cc1ccco1)C(=O)c1ccccc1)Nc1ccc(Cl)c(Cl)c1`: the AC50 is 17.8 µM (active).
Take `COC(=O)C1=C(C)NC(=O)NC1c1ccsc1` (stereo unspecified): the AC50 result is “inactive”.
Same read-out and setting: then `CCN[C@@H]1C[C@H](C)S(=O)(=O)c2sc(S(N)(=O)=O)cc21`, with “inactive”; and `CNC(=O)[C@@H]1O[C@@H](n2cnc3c(N)ncnc32)[C@@H](O)[C@H]1O`, with “inactive”.
On the same count and under the same terms, then `CC(=O)Nc1ccc(-c2nnc(SCC(=O)c3ccc4c(c3)Cc3ccccc3-4)n2C)cc1`, with 12.6 µM (active).
On the same count and under the same terms, with `COC(=O)[C@@]1(Cc2ccc(F)cc2)[C@H]2c3cc(C(=O)N4CCCC4)n(CCN4CNCC4=O)c3C[C@H]2CN1C(=O)c1ccccc1` the figure was 2 µM (active); with `Cc1ccc(OCC(=O)NNC(=O)c2cc3ccccc3o2)cc1C`, “inactive”.
In the case of `Cc1cccc(NS(=O)(=O)c2c(C)n[nH]c2C)c1`, the AC50 is 25.1 µM (active).
Consider `Nc1ccc(S(=O)(=O)NCCS(=O)(=O)O)cc1`, for which the activity, negative = inhibition was -0.993% [at 11.4 µM].
Regarding `Cc1nc(Oc2ccc(Cl)cc2)c2oc3ccccc3c2n1`, the activity, negative = inhibition is 5.99% [at 2.29 µM].
On to `COc1cccc([C@@H]2Oc3ccc(OC)cc3/C(=N/O[C@@H](C)CN3CCCc4nc(C)c(C)cc43)[C@@H]2O)c1`, for which the AC50 is 3.16 µM (active).
The same measure, in the same setting: then `Oc1ccccc1C1Nc2cccc3cccc(c23)N1`, with “inactive”; and `CCCNS(=O)(=O)c1ccc(OCC(=O)OC)cc1`, with “inactive”.
As to `COc1ccc(-c2ccc(/C=C3\C(=O)N(c4ccccc4)N=C3c3ccccc3)o2)c([N+](=O)[O-])c1`, the AC50 is 2 µM (active).
In the case of `CCNC(=O)COC(=O)c1cc(=O)[nH]c2ccccc12`, the AC50 entry was “inactive”.
`Cc1ccc(N2C(=O)C(Cl)=C(NCc3ccccc3)C2=O)c(C)c1`: the AC50 result is “inactive”.
Regarding `Oc1ccc(Cc2nccc3cc(O)c(O)cc23)cc1O`, the activity, negative = inhibition is -11.6% [at 11.4 µM].
For `O=C(COc1ccc2ccccc2c1)Nc1ccc(Cc2ccncc2)cc1`, the AC50 was 0.708 µM (active).
The same measure, in the same setting: with `CON1C(=O)C(=O)N(OC)C(C)(C)C1C` (stereo unspecified) the entry was “inactive”; with `CCOC(=O)N1CCN(S(=O)(=O)Cc2ccccc2)CC1`, “inactive”; with `CCOC(=O)NC(=O)CSc1nc2ccc(OCC)cc2[nH]1`, 28.2 µM (active).
As to `Cc1cc(C(=O)OCC(=O)NCCCN2CCCC2=O)c2ccccc2n1`, the activity, negative = inhibition was -5.65% [at 2.29 µM].
Take `COc1ccc(CNc2cc(-c3cccc(NS(C)(=O)=O)c3)ncn2)c(OC)c1`: the AC50 was 2.51 µM (active).
Take `CCCc1nnc(NC(=O)CCC(=O)NCc2ccccc2OC)s1`: the activity, negative = inhibition was 2.33% [at 2.29 µM].
Take `Cc1ccc(C(=O)NNC(=O)C2CCCN(c3ncccn3)C2)cc1` (stereo unspecified): the AC50 result is “inactive”.
Still for that read-out and setting: with `Cc1ccc(/C=C2\OC(=O)c3ccccc32)cc1` the figure was 12.6 µM (active).
Regarding `Cc1ccc(C)c(NC(=O)C2CC3c4ccccc4C2c2ccccc23)c1` (stereo unspecified), the activity, negative = inhibition was -27.2% [at 2.29 µM].
As to `Cc1cc(C(=O)CSc2nnc(-c3ccccc3)o2)c(C)n1CC1COc2ccccc2O1` (stereo unspecified), the AC50 is 2.24 µM (active).
With `c1ccc(CCNc2ccccn2)nc1`, the activity, negative = inhibition is -14.6% [at 11.4 µM].
As for `OCCCSCCO`, the activity, negative = inhibition is -9.23% [at 11.4 µM].
Regarding `CCNc1ncc2ncc(=O)n(C[C@H]3CCCO3)c2n1`, the AC50 entry is “inactive”.
Take `COC(Cc1nnc(SC)n1-c1ccc(Cl)cc1)OC`: the AC50 result is “inactive”.
Regarding `O=C(O)c1cc(=O)c2ccc(Cl)cc2[nH]1`, the AC50 result was “inactive”.
Regarding `Cc1cc(C)nc(SCCc2cccc[n+]2C)n1`, the activity, negative = inhibition is -11% [at 11.4 µM].

The values above are taken from PubChem BioAssay AID1851 (National Center for Advancing Translational Sciences (NCATS), 2009).
